# Screening results deposited in PubChem BioAssay by National Center for Advancing Translational Sciences (NCATS).
# This is a sample that favours compounds with a hit; in the whole collection about 6.6% have one here.
# KB-3-1 cytotox – KB-3-1 parental cell cytotoxicity. KB-3-1 viability, CellTiter-Glo ATP luminescence, 72 h. Potency, µM (series often up to 46.1 µM), most hits filed as cytotoxic. 400,000 tested, 1.4% active. AID 1347075; further: on the % scale 0 is the no-effect control and ±100 the full control effect; nearly all actives have a fitted effect of over 60% in size
#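 Multi-concentration cytotoxicity screen in KB-3-1 cells grown in DMEM lacking phenol red with 10% FBS. After 72 h at 37 °C with compound, ATP-dependent luminescence was recorded.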
# HT1080NT lethal – kills 2HG-producing HT-1080-NT fibrosarcoma cells | HT-1080-NT fibrosarcoma viability, CellTiter-Glo ATP luminescence, 48 h | Potency, µM (top dose mostly 46.1 µM), without a hit: top-dose activity, negative = less viability, actives largely listed as cytotoxic | 360,000 tested, 1.6% active;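 further: NT is the 2HG producing partner of a matched IDH1 knockdown line; 0% = DMSO-treated cells and -100% = media-only wells without cells; nearly all actives have a fitted effect of over 55% in size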
#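 Viability by CellTiter-Glo luminescence after 48 h compound exposure at 37C of HT-1080-NT cells (750/well, RPMI, 5% FBS). % activity scaled between DMSO wells and medium-only wells, then curve-fitted and categorized by curve class.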
# HT1080 IDH1KD tx – kills HT-1080 cells with IDH1 knockdown | Potency, µM (titrated, usually from 46.1 µM), inactives show top-dose activity, negative = toxicity, hits mostly cytotoxic | 360,000 tested, 2% active | HT-1080 IDH1 knockdown viability, ATP luminescence, 48 h;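 further: 0% = DMSO wells and -100% = cell-free medium wells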
#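 Assay cells: HT-1080 with IDH1 knockdown, 750 per well, RPMI/5% FBS. Exposure: 48 h at 37 °C following 2 h pre-incubation. Read: CellTiter-Glo luminescence; fitted concentration-response, curve class assigned.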
# KB-V1 cytotox – KB-V1 MDR subline cytotoxicity; Potency, µM (series often up to 46.1 µM), hits mostly cytotoxic; 400,000 tested, 3.4% active; KB-V1 MDR cells viability, CellTiter-Glo, 72 h; further: on the % scale 0 is the no-effect control and ±100 the full control effect; nearly all actives have a fitted effect of over 60% in size
#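 Readout: CellTiter-Glo luminescence, 10 min after addition. Cells: KB-V1 MDR subline, 72 h at 37 degrees C with compound. Analysis: corrected, normalized data fitted to concentration-effect curves.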
# TGFb inhibitor – inhibitors of TGF-b signaling | HepG2 CAGA-GFP TGF-b/SMAD3 reporter, GFP fluorescence, 18 h; TGF-beta stimulated, 500 pg/mL final | Potency, µM (series often up to 46.1 µM), for the others: top-dose activity, negative = inhibition, usual class: inhibitors | 410,000 tested, 1.2% active; further: on the % scale 0 is the no-effect control and ±100 the full control effect; nearly all actives have a fitted effect of over 65% in size
#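 Inhibition of TGF-beta-driven CAGA-GFP reporter expression in HEPG2 cells is measured by cellular GFP fluorescence after 18 h stimulation with 500 pg/mL recombinant TGF-beta in 1% FBS medium at 37 degrees C.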
# HepG2 tox – counter-screen for TGF-b inhibitors: cytotoxicity in HepG2 cells; Potency, µM (titrated, usually from 46.1 µM), without a hit: at the top dose activity change, negative = cytotoxicity, actives largely listed as cytotoxic; 410,000 tested, 0.76% active; HepG2 CAGA-GFP viability, ATP luminescence, 18 h
#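 CellTiter-Glo luminescence gave cytotoxicity after 18 hours at 37 degrees C. The cells were HepG2 CAGA-GFP in 1% FBS DMEM, stimulated with 500 pg/mL TGF-beta after compound addition. %Activity was normalised to no-cell wells (complete cell-killing) and DMSO (no toxicity), and curves were fitted and classified.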
# * = called active by the depositor; i = inactive; ? = inconclusive; . = no result given; [ ] = remark or other dose. The call rests on the fitted dose curve; in most records, active means well fitted curve in the direction sought with a large enough effect; inconclusive means small, poorly fitted or top-dose-only effect, or another doubt; inactive means no such curve, though single readings can be large; an effect the other way counts as inactive or inconclusive. Potency means the concentration at half of the fitted maximal effect.
SMILES,KB-3-1 cytotox,HT1080NT lethal,HT1080 IDH1KD tx,KB-V1 cytotox,TGFb inhibitor,HepG2 tox
CCOc1ccccc1NC(=O)CSc1nc2c(oc3ccccc32)c(=O)n1-c1ccc(C)c(C)c1,i,.,.,i,6%,0%
COc1cc(/C=N\NC(=O)c2ccccc2F)ccc1Oc1ccc([N+](=O)[O-])cn1,?,21µM*,7.3µM*,7.3µM*,-25%,3%
CCCOc1ccc(CNC(=O)C(CC)n2nc(C)c3sc4ccccc4c3c2=O)cc1 (configuration not stated),i,.,.,i,-1%,-2%
CCOc1cc(CNc2ccc(O)cc2)ccc1OCc1ccc(Cl)cc1,i,.,.,i,13µM*,-102%
CCc1ccc(NC(=O)[C@H](Cc2c[nH]c3ccccc23)NC(=O)[C@@H]2Cc3ccccc3CN2)cc1,5.2µM*,?,?,?,-2%,-68%
Cc1ccc(-n2nnnc2CNC(=O)c2ccc([N+](=O)[O-])o2)cc1C,15µM*,-22%,?,i,?,-108%
Cc1noc(C)c1C(=O)N1CCC1(C)C(=O)NS(=O)(=O)c1ccc(F)cc1F (configuration not stated),i,5%,22%,i,0%,10%
O=c1c2ccccc2nc(/C=C/c2cc(Br)ccc2O)n1CCO,?,-13%,-17%,?,?,13µM*
COc1ccc(C(=O)NCCc2nc3ccccc3[nH]2)cc1,.,.,.,.,-10%,-15%
Cc1ccccc1Cn1c(CN2CCc3ccccc3C2)nc2c1c(=O)n(C)c(=O)n2C,i,?,?,23µM*,?,-29%
O=C(Nc1cccc(-c2nc3ccccc3o2)c1)c1cc([N+](=O)[O-])ccc1N1CCOCC1,.,.,.,.,-24%,-12%
CN(C)c1ccc(N=Nc2ccc(S(N)(=O)=O)cc2)cc1,i,-6%,-2%,i,4%,-2%
NC(=O)c1ccc(NC(=O)COC(=O)c2c3c(nc4ccccc24)/C(=C\c2cccs2)CCC3)cc1,i,-11%,-5%,i,-43%,-28%
O=C(C[N+]12CCCc3cccc(c31)CCC2)c1ccccc1,?,.,.,i,?,-35%
CS(=O)(=O)N(CC(=O)N1CCN(c2cccc(Cl)c2)CC1)C1CCCCC1,i,-1%,-1%,?,-6%,-2%
COC(=O)c1ccc(Cn2c(C)c(C(=O)Nc3cccc(Oc4ccccc4)c3)sc2=O)o1,?,1%,-19%,12µM*,?,-20%
CCOC(=O)c1c(C)cc2c(CO)n[nH]c(=O)c2c1C,i,-5%,-11%,0.82µM*,-4%,-6%
CCCn1c(SCC(=O)Nc2ccccc2N2CCCCC2)nc2c1c(=O)n(C)c(=O)n2C,i,16µM*,-29%,?,?,-5%
Cc1csc2nc3cc(C(N)=O)ccc3c(=O)n12,i,15%,11%,?,0%,-21%
O=C(CN(Cc1ccccc1)C(=O)CCl)c1cccc(Br)c1,?,21µM*,16µM*,i,?,-106%
COc1ccc(-c2nc3ccccc3o2)cc1NC(=O)COc1c(C)cc(Cl)cc1Cl,?,.,.,i,28%,13%
NC(=O)c1ccc2c(=O)n3c(-c4cc(Cl)c(N)c(Cl)c4)csc3nc2c1,23µM*,?,?,i,-4%,15%
Cc1cccc(NC(=O)c2ccc(S(=O)(=O)NCc3cccnc3)cc2)c1,?,-1%,-14%,21µM*,?,4%
Cc1ccc(C(=O)Nc2cccc(C(=O)NCc3ccccc3)c2)cc1,8.2µM*,?,?,4.6µM*,-12%,-18%
CC(C)(C)NC(=O)NC(=O)CN1CCN(Cc2ccccc2)CC1,i,2%,-7%,i,-1%,8%
SMILES,KB-3-1 cytotox,HT1080NT lethal,HT1080 IDH1KD tx,KB-V1 cytotox,TGFb inhibitor,HepG2 tox
O=C(c1ccccc1)C(c1ccccc1)[n+]1csc2ccccc21 (configuration not stated),i,.,.,i,?,2%
Cc1csc2nc(O)c(C(=O)NCCC3=CCCCC3)c(=O)n12,i,1%,0%,9.2µM*,4%,-1%
C=CCS(=O)(=O)c1nc2ccccc2s1,?,-9%,-5%,23µM*,18µM*,10µM*
CC1(C)c2ccccc2N2CC(=O)N[C@@]21/C=C/C=C/c1ccccc1,?,10µM*,?,i,?,21%
CC[C@@]1(C(=O)OC)N[C@H](CN(C)C(=O)c2ccc(F)cc2)[C@@H]2C(=O)N(Cc3ccccc3)C(=O)[C@@H]21,i,-2%,-2%,i,-24%,4%
CCOC(=O)Cn1nc(C)c(NC(=O)COc2ccc(Cl)cc2C)c1C,i,.,.,?,?,-58%
CN1CCN(S(=O)(=O)c2ccc(NC(=O)c3ccc(Br)o3)cc2)CC1,i,5%,-2%,9.2µM*,0%,1%
CC(NCC(=O)NC(=O)NCCC1=CCCCC1)c1ccc(S(N)(=O)=O)cc1 (configuration not stated),i,-4%,1%,i,1%,-10%
O=CNc1ccc2c(c1)Cc1cccc(NC=O)c1-2,?,-12%,-20%,6.5µM*,-7%,-5%
CC1=C(C(=O)Nc2ccccc2)C(c2ccccn2)n2nc(SCc3ccccc3Cl)nc2N1 (configuration not stated),i,.,.,i,14%,-1%
COc1ccc(NS(=O)(=O)c2ccc3c(c2)CC(C)N3C(C)=O)c(OC)c1 (configuration not stated),i,.,.,i,-17%,-1%
COc1cccc(CNCc2ccco2)c1O,i,-1%,18%,i,3%,10%
COc1ccc(CNC(=O)CCC(=O)N2CCSc3ccccc32)cc1,.,.,.,.,?,-32%
CC(C)Oc1ccc(CNC(=O)CCCn2c(=O)c3cccn3c3cccnc32)cc1,.,.,.,.,?,-35%
O=C(Nc1ccc(S(=O)(=O)N2CCCC2)cc1)c1ccc(Br)o1,i,-12%,0%,i,-33%,-11%
CCN(CC)CCCNC(=O)c1ccc2nc(CCc3ccccc3)oc2c1,i,.,.,i,?,-8%
NC(=S)N/N=C/c1ccc(-c2cc(Cl)ccc2Cl)o1,i,3.2µM*,?,7.3µM*,10µM*,-40%
Oc1ccccc1C1CC(c2cccs2)=NC(c2cccc(Br)c2)N1 (configuration not stated),?,?,?,i,20µM*,-61%
Cc1ccc(NC(=O)Cc2ccccc2Cl)cc1S(=O)(=O)N(C)C,?,-5%,-4%,23µM*,-43%,-24%
